Experimental data as given in ChEMBL document CHEMBL3988442, “University of Dundee, Small-Polar-MMV Screening Library” (2021).

What follows are compounds tested against AMP-activated protein kinase, AMPK (Homo sapiens) (UniProt P54646+O43741+P54619+Q9UGJ0+Q9Y478+Q13131+Q9UGI9) (assay: AMP-dependent Kinase enzyme assay. An in vitro enzyme assay that detects ADP turnover that is directly proportional to AMPK activity. This uses naive AMPK that is activated during the assay with MK-8722). Settings: 30 µM.
Type: functional
Set-up: scale not given: direction of the effect not stated beside the values

Going from `COc1ccc(F)cc1-c1ccccc1CC1CNCCNC1=O` (stereo not given) to `COc1ccc(F)c(-c2cc(C(=O)NC3CC3)ccn2)c1`, the Percent Effect falls from 4.74% to -7.5%.

First: O=C(NCCc1nccs1)N1CCC(n2cccc2)CC1
Second: Cc1csc(CCNC(=O)N2CCC(n3cccc3)CC2)n1
The Percent Effect of the first is higher: -2.66% for the first, -3.41% for the second.

First: CC(C)(CNC(=O)c1ccc(Cl)o1)NC(=O)OC(C)(C)C
Second: CC(C)(C)C(NC(=O)CCS(C)(=O)=O)c1ccc(F)cc1F (stereo not given)
The Percent Effect of the first is lower: -2.97% for the first, 0.0332% for the second.

Compared with `O=S(=O)(NCCCn1cccn1)c1ccc2c(c1)CCC2`, `O=C(NCCn1ccnc1-c1cc2n(n1)CCCNC2)c1ccncc1` is lower in Percent Effect: 12.2% for the first, 0.773% for the second.

Compared with `CCN(C)Cc1cccc(CNC(=O)CSCc2ccncc2)c1`, `CCCC(=O)Nc1cnn(CC(=O)Nc2ccc(SC)cc2)c1` is lower in Percent Effect: -11.3% for the first, -33.2% for the second.

Going from `O=C(Cc1c(F)cccc1Cl)Nc1cc(N2CCOCC2)ncn1` to `O=C(CCOc1ccccc1F)N1CCC(O)CC1`, the Percent Effect falls from 5.35% to 3.95%.

Going from `O=C(CCn1ccnc1)N1CCC(c2nnc(-c3ccccn3)o2)CC1` to `CN1CCC(c2n[nH]c(=O)n2-c2cccc(Cl)c2)CC1`, the Percent Effect rises from 1.44% to 65.1%.

Compared with `O=C(c1ccc(-n2cnnc2)cc1Cl)N1CCCC2(CCNC2)C1` (stereo not given), `Cc1nn(C)cc1C(=O)N1CCCn2nc(CN3CC[C@H](F)C3)cc2C1` is higher in Percent Effect: 0.724% for the first, 2.32% for the second.

Going from `FC(F)(F)Oc1ccc(CN2CCCC(n3cncn3)C2)cc1` (stereo not given) to `CN(C)c1ccc(CN2CCN(c3ccc(C#N)cc3)C(=O)C2)cn1`, the Percent Effect falls from 3.31% to -0.161%.

Going from `COc1c(CNCC(=O)N2CCN(C)CC2)c(C(C)C)nn1C` to `CSCCC(=O)N1CCN(CC(C)(C)O)CC1`, the Percent Effect rises from -12.4% to -5.46%.

Going from `CCC(c1ccccc1)S(=O)(=O)CCO` (stereo not given) to `Cn1cccc1CN(C(=O)CC(CC(=O)O)c1cccs1)C1CC1` (stereo not given), the Percent Effect falls from 0.669% to -2.3%.

Going from `CNc1nc(C(=O)NCC2CCOc3ccccc3C2)cs1` (stereo not given) to `CN1CCN(C(=O)C2(S(C)(=O)=O)CCCC2)Cc2ccccc21`, the Percent Effect falls from 1.74% to -2.88%.

Going from `Cn1ccnc1-c1cn(CCCc2nnc(N)s2)nn1` to `CCc1nc(CSc2nnc(N)n2C2CC2)no1`, the Percent Effect rises from -15.1% to 7.62%.

Compared with `CCn1cc(NC(=O)c2cccc(CN3C[C@@H](C)O[C@@H](C)C3)c2)nn1`, `CC(C)[C@@H]1CN(C(=O)CN(C)Cc2ccc(F)cc2)C[C@H]1C(=O)O` is lower in Percent Effect: 1.85% for the first, 0.85% for the second.

Compared with `CN(CCOc1ccc(C#N)cc1)CC1CCS(=O)(=O)C1` (stereo not given), `C[C@@H]1CN(c2ccc(C#N)cn2)CC[C@@]1(O)C1CCOCC1` is lower in Percent Effect: 7.94% for the first, -1.81% for the second.

Going from `O=C(CCC1CCCN(C(=O)CCN2CCCCO2)C1)N1CCCC1` (stereo not given) to `CC(=O)NCC1CCCN(C(=O)Cc2c(C)noc2C)C1` (stereo not given), the Percent Effect falls from -2.7% to -3.15%.

Going from `CCCN1CCC(N2CCC(Cn3cc(CC(C)O)nn3)CC2)CC1` (stereo not given) to `CC(C)Oc1cc(N2CCN(Cc3ccsc3)C(CCO)C2)nc(N)n1` (stereo not given), the Percent Effect falls from -7.12% to -13.7%.

Going from `CC(C)(C)c1n[nH]cc1CNC1CCC(O)CC1` (stereo not given) to `CCCc1nc(C(=O)N2CCn3nc(C(=O)OC)cc3C2)cs1`, the Percent Effect rises from -0.675% to 1.42%.

Compared with `O=C(Cn1cc(Cl)cn1)N1CCNC1=O`, `CC(C)c1cc(C(=O)NCCc2nc(-c3cccnc3)n[nH]2)[nH]n1` is higher in Percent Effect: -8.6% for the first, 57.4% for the second.

First: CN(Cc1cc(Cl)c2c(c1)OCO2)Cc1cscn1
Second: CCc1csc(NC(=O)Nc2c(C)n[nH]c2C)n1
The Percent Effect of the first is lower: -12.9% for the first, -1.09% for the second.
